Bioassay records (PubChem)
FBPA coupling cs: coupling enzyme interference in Giardia aldolase counter-screen; coupling enzyme system counterscreen, AmpLite Red fluorescence; activity change, negative = inhibition, % at 58.2 µM, hits read low; 0.67% of 290,000 active; in the data active means activity change below about -30%
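Counterscreen lacking aldolase: glyceraldehyde-3-phosphate coupling-enzyme reagent preincubated 10 min at RT with compound (at 57.5 uM final), then substrate/coupling system with AmpLite Red added; fluorescence read at 525/598 nm after 20 min RT.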
Tau fibril ThT: tau fibrillization inhibition (ThT binding) | P10636 | recombinant tau K18 P301L, heparin-induced fibrillization, ThT fluorescence | Potency, µM (highest dose often 57.4 µM), most hits filed as inhibitors | 2.1% of 270,000 active; further: nearly all actives have a fitted effect of over 55% in size
Target sequence (P10636 561-689 P618L limits assumed): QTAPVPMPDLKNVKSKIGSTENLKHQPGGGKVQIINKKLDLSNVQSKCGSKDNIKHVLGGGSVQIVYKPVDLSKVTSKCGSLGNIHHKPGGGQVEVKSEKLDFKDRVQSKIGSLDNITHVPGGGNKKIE
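K18 P301L tau (15 uM + 0.24 uM Alexa 594-tagged), heparin 20 uM, NaOAc pH 7, 6 h 37 C; ThT 30 uM, 1 h RT, ex 450/em 510 nm.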
G9a block: inhibitors of human histone lysine methyltransferase G9a; Q96KQ7; G9a H3K9 monomethylation, AlphaScreen, 2 h; Potency, µM (top dose mostly 102 µM), most hits filed as inhibitors; 8.8% of 350,000 active; further: nearly all actives have a fitted effect of over 75% in size
Target sequence (Q96KQ7 913-1193 limits assumed): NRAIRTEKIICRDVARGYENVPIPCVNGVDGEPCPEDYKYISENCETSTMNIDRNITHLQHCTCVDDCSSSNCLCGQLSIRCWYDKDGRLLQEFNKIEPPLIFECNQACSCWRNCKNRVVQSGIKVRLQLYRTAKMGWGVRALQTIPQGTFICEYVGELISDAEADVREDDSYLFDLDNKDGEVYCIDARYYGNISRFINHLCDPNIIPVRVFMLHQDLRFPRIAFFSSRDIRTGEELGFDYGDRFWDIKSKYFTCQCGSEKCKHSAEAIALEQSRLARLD
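Chemiluminescent proximity detection of H3K9 monomethylation, read after 10 min bead incubation in the dark. Reaction: 20 nM G9a, 500 nM biotin-H3K9 peptide, 20 uM SAM cofactor, 2 h, room temperature, following 15 min enzyme-compound preincubation.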
Tau fluor cs: counter-screen for tau fibril formation inhibitors; tau K18 P301L (four-repeat tau fragment) Alexa594 fluorescence, heparin fibrillization; 0.93% of 280,000 active; Potency, µM (doses to about 57.7 µM); further: nearly all actives have a fitted effect of over 55% in size
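Human K18 P301L tau (15 uM unlabeled plus 0.24 uM Alexa 594-labeled, final) in 100 mM sodium acetate pH 7 was mixed with compound and 20 uM heparin and incubated 6 hr at 37 C.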
Tau FP inhib: tau fibrillization inhibition (FP); P10636; K18 P301L tau heparin fibrillization, Alexa594 FP, 6 h; Potency, µM (doses to about 57.7 µM), most hits filed as inhibitors; 0.39% of 280,000 active; further: nearly all actives have a fitted effect of over 55% in size
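Recombinant K18 P301L […], labeled with Alexa 594 at 0.24 uM over 15 uM unlabeled; heparin inducer 20 uM final; 37 C, 6 hr; FP endpoint.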
Sfp PPTase inh: blocks B. subtilis Sfp PPTase activity | Q9F4F7 | Biochemical Sfp PPTase activity, qHTS | Potency, µM, actives largely listed as inhibitors | 3.5% of 310,000 active;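 further: the enzyme is Sfp with the accession as filed and its product quenches rhodamine fluorescence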
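Fluorescence-quenching assay: 15 nM Sfp-PPTase preincubated 15 min at room temperature with compound, then 5 uM rhodamine-CoA and 12.5 uM BHQ-2-labelled YbbR peptide added. Fluorescence (ex 525/em 598 nm) read at start and after 30 min; difference gives rate.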
Hits are given with their value; n = inactive; u = inconclusive; x = no result shown; ! = not confirmed by another sample; [ ] = another dose, or the depositor's remark. Shown are actives, neighbours in structure and some others; about 11% of the full set was active somewhere. Unless noted, the call rests on the fitted dose curve; in most records, active means well fitted curve in the direction sought with a large enough effect; inconclusive means small, poorly fitted or top-dose-only effect, or another doubt; inactive means no such curve, though single readings can be large; an effect the other way counts as inactive or inconclusive.

SMILES | FBPA coupling cs | Tau fibril ThT | G9a block | Tau fluor cs | Tau FP inhib | Sfp PPTase inh
Cc1cc(C)c2[nH]c(=S)cc(C)c2c1 | n | u | 3.55µM | n | n | n
COc1cccc(C(c2sc3nc(C)nn3c2O)N2CCc3ccccc3C2)c1 (centres undefined) | n | n | 4µM | n | n | 32µM
COc1ccc(Cn2c(=O)c3oc4ccccc4c3n(CC(=O)Nc3cc(C)cc(C)c3)c2=O)cc1 | x | n | n | n | u | x
CCCCCCCCN=C1NC(=O)CS1 | n | n | 22µM | n | n | n
Cc1onc(-c2ccccc2)c1C(=O)Nc1sc2c(c1C(N)=O)CCC2 | n | u | 11.2µM | u | u | u
Cc1ccc(S(=O)(=O)N2C(=O)C(c3ccccc3)SC2=Nc2ccccc2)cc1 (centres undefined) | n | n | 7.9µM | n | n | 20µM
COc1ccccc1/C=C\C=N\n1c(C2CCCCC2)n[nH]c1=S | n | u | n[0.0925 µM] | n | n | n
Cc1c(Cl)cccc1Nc1ccccc1C(=O)O | n | u | 44.7µM! | u | n | n
CCn1c2ccccc2c2cc(CN3CCN(Cc4ccc(Br)cc4)CC3)ccc21 | x | u | 0.89µM | n | n | x
O=C(NCC(=O)c1ccccc1)OCc1ccc([N+](=O)[O-])cc1 | n | x | n[0.501 µM] | x | x | n
CC(C)(CC(=O)O)CC(=O)NCc1c(Cl)cccc1Sc1ccc(Cl)cc1 | n | n | n | n | n | n
Cn1cnnc1SCc1ccc(-c2ccc(Br)cc2)o1 | n | u | u | n | n | 45µM
Cc1ccccc1C(=O)NC(=S)Nc1cccc(NC(=O)C(C)C)c1 | n | n | 8.91µM | n | n | n
COc1ccc(Cl)cc1NC(=O)CN(C)C(=O)c1ccc2c(c1)OCCO2 | x | x | 39.8µM | x | x | x
COc1ccc(CNC(=O)CN2C(=O)CC(c3ccc(C)c(C)c3)=Nc3ccccc32)cc1 | x | n | n | n | n | x
O=C(Cn1cc(S(=O)(=O)Cc2cccc([N+](=O)[O-])c2)c2ccccc21)N1CCOCC1 | x | x | u | x | x | n
CCN(CC)CCN(C(=O)C1=COCCO1)c1nc2c(OC)ccc(OC)c2s1 | n | x | 45µM | x | x | n
COc1ccccc1/C=C1/SC(=S)N(CCC(=O)Nc2cccnc2)C1=O | x | x | n | x | x | n
COc1ccc(C(=O)NCc2nnc(SCC(=O)Nc3nnc(C)s3)o2)cc1 | n | n | 35.5µM | n | n | u
O=c1c2cc([N+](=O)[O-])cc([N+](=O)[O-])c2[nH]n1-c1ccccc1 | n | x | 28µM | x | x | n
CCc1cccc(NC(=O)[C@@H]2CCCN2C2=NS(=O)(=O)c3ccccc32)c1 | x | x | n[12.7 µM] | x | x | x
COc1ccc(NC(=O)c2ccccc2F)cc1Cl | n | u | n | n | n | n
O=C(c1ccc(F)cc1)N1CCCCC(S(=O)(=O)c2ccccc2)C1=O (centres undefined) | n | n | u | n | n | 79µM
CCN1N=C(C)C=C(c2ccccc2)n2c1nc1ccccc12 | n | n | 79µM | n | n | n
CCOC(=O)C1CCCN(C(=O)c2nn(-c3ccc(C)cc3)c(=O)n(C)c2=O)C1 (centres undefined) | x | n | n | n | n | x
SMILES | FBPA coupling cs | Tau fibril ThT | G9a block | Tau fluor cs | Tau FP inhib | Sfp PPTase inh
CC1CC=CC2C1C(=O)N(Cc1ccccc1)C2c1ccc(/C=C/c2ccccc2)cc1F (centres undefined) | n | x | x | x | x | n
O=C(NCc1cccs1)C(=O)NCC(c1ccco1)N1CCN(c2ccccc2)CC1 (centres undefined) | n | n | u | n | n | n
CC(=O)Nc1ccc(NC(=O)CSc2ccc(-c3sc(C)nc3C)nn2)cc1 | x | x | n | x | x | n
O=C(COC(=O)c1ncc(Cl)c(Cl)c1Cl)NC1CCCCCC1 | x | x | 40µM | x | x | x
COc1ccc(OC)c(NC(=O)N2CC3CCCN3c3ccccc32)c1 (centres undefined) | x | n | 18µM | u | n | x
c1ccc(CCNc2ccc3nncn3n2)cc1 | n | n | n | n | n | n
COc1cccc(CNS(=O)(=O)c2ccc3c(c2)N(C(C)=O)CCO3)c1 | n | x | u | x | x | n
CCCCN(CCCC)S(=O)(=O)c1ccc(NC(=O)c2cccs2)cc1 | n | n | n | u | 14.1µM | n
CC1CCCN(S(=O)(=O)c2ccc(NC(=O)Cc3ccc(S(=O)(=O)N4CCOCC4)s3)cc2)C1 (centres undefined) | x | x | 4µM | x | x | x
CN(C)c1ccc(NC(=O)Nc2cccc(Cl)c2)cc1 | n | 12.6µM | 1.12µM | 14.1µM[quencher] | n | n
S=c1[nH]nc(Cc2cccs2)n1-c1cccc2ccccc12 | n | n | 1.8µM | n | n | u
COc1ccc(OC)c(CCNC(=O)c2sc3nc4n(c(=O)c3c2C)CCC4)c1 | x | x | n | x | x | n
Cc1cc(=O)n(CC(C)O)c(O)c1C#N (centres undefined) | n | u | 10µM | n | n | n
COc1ccccc1CNC(=O)CC12CC3CC(CC(Br)(C3)C1)C2 | n | x | n | x | x | n
O=C(Nc1nn[nH]n1)c1ccc(S(=O)(=O)N2CCCCC2)cc1 | n | n | 50µM | n | n | n
Cc1occc1-c1nnc(SCC(=O)N2CCCc3ccccc32)n1Cc1ccco1 | n | n | n[12.7 µM] | n | n | n
CCCCCCCCCCCCCCCC[N+](C)(C)Cc1ccccc1 | x | x | n[12.7 µM] | x | x | 44.7µM
Cc1ccc(CN(Cc2ccco2)C(=O)COc2ccccc2C)cc1 | x | n | n | n | n | x
Cc1cccc(S(=O)(=O)Nc2cccc(-c3ccc(N4CCCCC4)nn3)c2)c1 | x | n | n | n | n | x
O=C(CNC(=O)c1ccccc1F)N/N=C/c1cc(Br)ccc1OC(=O)/C=C/c1ccco1 | n | n | u | n | n | n
O=C(CCl)N1CCN(S(=O)(=O)c2ccc3c(c2)CCC3)CC1 | x | x | n[2.33 µM] | x | x | x
COc1cccc(C(=O)/C=C2\NCCc3cc(OC)c(OC)cc32)c1 | n | x | 50.1µM | x | x | n
O=C1C(=O)N(O)C2CCCCC2N1O (centres undefined) | n | n | 7.94µM | n | n | n
CCOc1ccc(N2CC(C(=O)Nc3ccc(S(=O)(=O)N4CCCC4)cc3)CC2=O)cc1 (centres undefined) | n | x | 35.5µM | x | x | n
CC(=O)c1cccc(Nc2nc(N3CCOCC3)nc(N3CCOCC3)n2)c1 | x | x | x | x | x | n
Cc1nn(-c2cc(N3CCCCC3)ccc2N)c(=O)c2ccccc12 | n | u | 3.2µM | n | n | n
